Screening results: PubChem BioAssay, National Center for Advancing Translational Sciences (NCATS)
A selection: hits, their analogues and other compounds. The true share with any hit is near 2.4%.
D2 ag-1 – agonists of human D2 dopamine receptor (beta-arrestin); 360,000 compounds, 0.084% hits; DiscoveRx PathHunter D2 beta-arrestin, luminescence, 90 min; 100% = 57 uM dopamine signal; P14416; activation, % (test concentration not listed); in the data active = activation above about 40%; inconclusive = between about 15% and that limit
Target sequence (P14416 whole entry, looked up): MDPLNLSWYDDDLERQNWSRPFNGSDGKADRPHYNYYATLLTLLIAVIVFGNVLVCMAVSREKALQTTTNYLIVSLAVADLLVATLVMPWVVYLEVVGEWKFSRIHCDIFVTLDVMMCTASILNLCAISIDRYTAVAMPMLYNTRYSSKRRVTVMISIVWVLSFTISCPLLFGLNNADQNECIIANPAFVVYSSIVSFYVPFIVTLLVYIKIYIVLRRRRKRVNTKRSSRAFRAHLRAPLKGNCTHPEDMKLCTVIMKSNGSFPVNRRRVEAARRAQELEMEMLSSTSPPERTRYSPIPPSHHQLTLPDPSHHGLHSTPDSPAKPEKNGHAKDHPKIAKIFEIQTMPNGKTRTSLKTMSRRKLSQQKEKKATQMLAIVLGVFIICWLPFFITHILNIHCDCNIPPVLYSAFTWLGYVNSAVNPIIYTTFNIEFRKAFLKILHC
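Agonist mode: compounds alone added to overnight-plated D2 PathHunter cells for 90 min at 37 C, with 57 uM final dopamine (EC100) defining full response. Beta-arrestin recruitment detected by chemiluminescent reagent, read after 1 h at ambient temperature.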
D2 PAM-1 – D2 dopamine receptor (human) potentiation. P14416. HEK293 T-REx D2, calcium flux, EC20 dopamine potentiation. potentiation, % at 10 µM. 340,000 compounds, 0.34% hits. AID 485347;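 active = potentiation over 3 SD above the plate norm, cut at about 30% in these data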
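Tetracycline-induced Hek293 Trex D2 cells, force-coupled to calcium, loaded with no-wash calcium dye. Compound added with 180 s kinetic read for agonism, then EC20 dopamine and a further 180 s read for potentiation.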
D2 antagonist – antagonists of human D2 dopamine receptor; AID 485344; HEK293 TREx D2 cells, calcium flux, dopamine EC80; 340,000 compounds, 2% hits; P14416; inhibition, % at 10 µM; in the data active = inhibition above about 30%; inactive = below that, where a call was filed
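Read-out: kinetic calcium fluorescence (1 cycle/s) in inducible HEK293 T-REx D2 cells after an EC80 dopamine addition that followed 180 s compound preincubation. Loss of the dopamine response indicates antagonism.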
D2 PAM-2 – positive allosteric modulators of human D2 dopamine receptor. P14416. DiscoveRx D2 beta-arrestin cells, luminescence, 90 min; 100% = 57 uM dopamine signal. potentiation, % (concentration not given with the values). 360,000 compounds, 0.23% hits. AID 624464; in the data active = potentiation above about 50%; inconclusive = mostly about 30% to 49%
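PathHunter beta-arrestin assay in DiscoveRx D2 cells. Compounds were added with an EC20 of dopamine (50 nM final) for 90 min at 37 deg C. Luminescence was read 1 h after detection reagent, with 57 uM dopamine as the EC100 control.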
D2 ag-2 – activates the human D2 dopamine receptor. HEK293 T-REx D2 cells, calcium flux agonist mode. activation, % at 2 µM. 340,000 compounds, 0.53% hits. AID 485358;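 active = activation over 3 SD above normal in the single-dose calcium agonist read, cut at about 30% in these data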
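Calcium-flux readout, 1 cycle/sec over 180 s following compound pin transfer, in inducible HEK293 Trex D2 cells (force-coupled); dopamine controls included. Positive calcium responses during this window marked compounds as potential agonists.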
D3 arrestin ag – activates human D3 dopamine receptor beta-arrestin recruitment. Potency, µM (titrated, usually from 76.9 µM), hits mostly activators. shares compounds with D2 ag-2. 2,300 compounds, 4% hits. DiscoveRx D3 beta-arrestin cells, luminescence, 90 min; also: nearly all actives have a fitted effect of over 70% in size
D2 ag-3 – D2 receptor agonism, beta-arrestin counterscreen; shares compounds with D2 ag-2; DiscoveRx PathHunter D2 beta-arrestin, luminescence, 90 min; response scale: percent relative to full dopamine signal; Potency, µM (series often up to 76.9 µM), actives largely listed as activators; 2,300 compounds, 5.9% hits; AID 720507; also: nearly all actives have a fitted effect of over 70% in size
A number is an active result; - = inactive; ? = inconclusive; . = not tested or not shown. Unless noted, calls follow the shape of the dose curve; as a rule, active = well fitted activation curve with a large enough effect; inconclusive = small, poorly fitted or top-dose-only effect; inactive = flat fitted curve, though single readings scatter.

SMILES	D2 ag-1	D2 PAM-1	D2 antagonist	D2 PAM-2	D2 ag-2	D3 arrestin ag	D2 ag-3
COC(=O)C1CCN(Cc2cn(Cc3ccccc3)nc2-c2cc3ccccc3o2)CC1	-	-	-	-	37	-	-
Cc1cccc(CC(=O)Nc2cccnc2)c1	-	-	-	-	-	-	-
COc1ccc(-c2cc3nc(C)c(CCC(=O)N4CCN(c5cc(C)ccc5C)CC4)c(C)n3n2)c(OC)c1	.	-	.	.	-	.	.
CCCn1c(C2CCCN2c2nc(-c3cccc(Br)c3)cs2)nc2cc(Cl)c(Cl)cc21 (stereo not given)	-	-	-	-	40.2	-	-
O=C(Nc1cnn(Cc2ccc(Cl)cc2Cl)c1)c1noc2c1CCc1ccccc1-2	.	-	.	.	-	.	.
O=C(NC(=S)N1CCN(Cc2ccccc2)CC1)c1ccco1	-	-	-	-	69.9	-	-
CCOc1ccc(CCNC(=O)c2nn(C)c3c2CSc2ccc(C)cc2-3)cc1OCC	.	-	.	.	.	.	.
Cc1ccc(Cl)c(OCC(=O)Nc2ccc3c(c2)OCCO3)c1	-	-	-	-	-	.	.
N#Cc1c(/N=C/c2ccc(-c3ccccc3C(=O)O)o2)sc2c1CCCC2	-	-	-	-	65.8	?	?
COc1ccc(OC)c(S(=O)(=O)N2CCN(CC(O)COc3ccc(C#N)cc3)CC2)c1 (stereo not given)	-	-	-	-	-	.	.
CC(C)OCC(O)CS(=O)(=O)Cc1ccccc1 (stereo not given)	-	-	-	-	58	-	-
COc1ccc(-c2onc(C)c2C)cc1S(=O)(=O)N(C)Cc1ccco1	.	-	.	.	-	.	.
COc1ccc(CNC(=O)CCc2c(C)c3cc4c(C)coc4c(C)c3oc2=O)cc1OC	.	-	.	.	-	.	.
COc1ccc(C(=O)c2sc3nc(C)cc(-c4cccs4)c3c2N)cc1	-	-	-	-	-	.	.
COc1ccc(CNC(=O)C(=O)Nc2ccc(OC)cc2OC)cc1	.	-	.	.	-	.	.
O=C(CSCc1c[nH]c(=O)[nH]c1=O)OCC(=O)c1ccc(Br)cc1	-	.	.	-	.	-	-
Cn1c(=O)c2sccc2n2c(CCCC(=O)NCc3cccnc3)nnc12	-	-	-	-	-	.	.
CCCCCOc1ccc(NC(=O)Cn2c(-c3cncs3)nc3ccccc32)cc1	.	-	.	.	-	.	.
O=c1[nH]c(CN(CCc2ccccc2)S(=O)(=O)c2ccc(Cl)cc2)nc2ccccc12	-	-	-	-	-	-	-
Cn1nnnc1SCCCNCc1cc(Cl)ccc1OCc1ccc(F)cc1	.	-	.	.	-	.	.
Cc1ccc(NC(=O)C2CCCN(S(=O)(=O)c3c(C)noc3/C=C/N(C)C)C2)c(C)c1 (stereo not given)	-	-	-	-	-	.	.
O=C(NCCCN1CCN(c2cccc(Cl)c2)CC1)c1ccc(N2CCCC2=O)cc1	-	-	-	-	-	.	.
C[C@H](CCC(=O)O)[C@H]1CC[C@H]2[C@@H]3CC[C@@H]4C[C@H](O)CC[C@]4(C)[C@H]3CC[C@]12C	-	-	-	-	-	.	.
O=C(CN1CCN(C/C=C/c2ccccc2)CC1)NC(=O)NC1CCCCC1	-	-	70.6	-	-	-	-
O=c1cc(CN2CCN(c3ccccn3)CC2)nc2sccn12	-	-	-	-	55	-	-
SMILES	D2 ag-1	D2 PAM-1	D2 antagonist	D2 PAM-2	D2 ag-2	D3 arrestin ag	D2 ag-3
COc1ccc(Br)cc1CN1CCN(C(=O)c2ccco2)CC1	-	.	.	-	.	-	-
Cc1ccc(OCC(O)CN2CCN(c3ccccc3)CC2)cc1 (stereo not given)	-	-	62.2	-	45.7	-	-
Clc1ccccc1CN1CCN(c2ncccn2)CC1	70	-	76	59	80	-	20µM
CCOc1ccc(S(=O)(=O)N2CCCCC2)c(C)c1C	-	-	-	-	-	-	-
CC(=O)c1sc2nsc(SCCN3CCOCC3)c2c1N	-	-	-	-	-	.	.
Cc1ccc(C)c(NC(=O)CCN2CCN(c3ccccc3F)CC2)c1	-	-	66.9	-	46.7	?	-
CC(C)C(NC(=O)C12CC3CC(CC(C3)C1)C2)C(=O)NC1=NCCS1 (stereo not given)	.	-	-	.	-	.	.
CCCC(=O)Nc1ccc(NC(=O)c2ccccc2)nc1	-	-	-	-	-	.	.
C/C(=N\NC(=S)NC1CCCCC1)c1ccccc1	-	-	41	-	45	-	-
Oc1ccc(-c2csc(-c3ccccc3)n2)cc1O	-	-	-	-	-	.	.
COc1cc(O)c(C(CCN2CCN(c3ccccc3)CC2)c2ccc3c(c2)OCO3)c(OC)c1 (stereo not given)	-	-	75	-	-	-	-
c1ccc(CN2CCN(c3ncccn3)CC2)cc1	56	-	84	?	86	?	2.5µM
Cc1cc(C(=O)NCC2CCCCC2)ccc1[N+](=O)[O-]	-	.	-	-	-	.	.
CCOC(=O)c1ccc(CN2C(=O)c3ccccc3S2(=O)=O)cc1	-	-	-	-	-	.	.
COc1cccc(N2CCN(C(=O)C3CCN(S(=O)(=O)c4c(C)noc4/C=C/c4ccccc4F)CC3)CC2)c1	.	-	.	.	-	.	.
Cc1onc(-c2ccccc2)c1C(=O)NNC(=S)NC(=O)/C=C/c1ccccc1	-	-	-	-	31	-	-
O=C(NCC(O)COc1ccc([N+](=O)[O-])cc1)Nc1ccccc1 (stereo not given)	-	-	-	-	-	.	.
O=C(CN1CCN(c2ccccn2)CC1)NC1CCCC1	-	-	-	-	-	-	-
COCCc1nn2c(=O)cc(COC(=O)COc3ccccc3C)nc2s1	.	-	.	.	-	.	.
Cc1cccc(C(=O)NCC(c2cccs2)S(=O)(=O)c2cccs2)c1 (stereo not given)	.	-	.	.	.	.	.
COc1cn(CC(=O)Nc2ccc(C)cc2C)c(CN2CCCCC2)cc1=O	.	-	.	.	-	.	.
Cn1c2ccccc2c(=O)c2c(=O)n(C3CCCCCC3)c(C3CCCCC3)nc21	-	-	-	-	40.3	-	-
CCOC(=O)c1c(N)n(-c2ccc(N)cc2)c2nc3ccccc3nc12	-	-	-	-	44.0	-	-
COc1ccccc1C(=O)N1CCC(N2CCN(c3ccccc3)CC2)CC1	?	-	69	-	78	?	?
